The sample as a whole holds a higher share of hits than the screen did.
mHTT-CaM PPI inh: inhibitors of human mutant huntingtin-calmodulin interaction; AlphaScreen His-mHTT/GST-CaM binding, luminescence; inhibition, % at 15 µM; AID 1671202; P42858; 190,000 tested, 3.6% active;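 also: 0% = both proteins with DMSO and 100% = one protein alone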
Pf apPOL inh: Pf-apPOL DNA polymerase inhibition; Recombinant Pf-apPOL, molecular beacon fluorescence, 1.5 h; inhibition, % at 10 µM; 210,000 tested, 0.25% active
* marks the source's active call; other numbers are inactive results; nt = no result given. Rule as the data show it: active = inhibition above about 50%; inactive = the rest.

SMILES | mHTT-CaM PPI inh | Pf apPOL inh
O=C(NCc1ccc(Cl)cc1)c1cn(-c2cccc(F)c2)nn1 | -5 | -2
O=C(NCc1ccco1)Nc1cccc(Cl)c1 | 5 | -5
CSc1nc(N)nc(SC/C=C/c2ccccc2)c1C#N | -8 | -1
CC(=O)N1CCC(n2c(C)nc(C(=O)Nc3ccc(Oc4ccccc4)cc3)c2C)CC1 | 52* | -2
COc1ccc(-n2nc3c(c2NC(=O)/C=C/c2ccccc2)CSC3)cc1 | 52* | -1
CN1C(=O)C2CCCCN2c2ccc(C(=O)NCCCN(C)C3CCCCC3)cc21 (centres undefined) | 10 | 0
CCN1CCn2cc(C(=O)N3CCN(c4cc(C)ccc4C)CC3)nc2C1 | 16 | -2
c1cncc(C(N2CCOCC2)N2CCOCC2)c1 | 0 | -1
CCc1noc(C2CCCCN2Cc2ccccc2)n1 (centres undefined) | -32 | -3
CC1CC(=O)Nc2ccccc2N1C(=O)c1ccccc1Cl (centres undefined) | -3 | -1
O=C1NC(c2ccccn2)Nc2sc3c(c21)CCC3 (centres undefined) | 69* | 0
CC(C)C1C(=O)N(Cc2cn(CCC3OCCO3)nn2)CCS(=O)(=O)N1Cc1ccc(-c2cccc(CO)c2)cc1 (centres undefined) | 45 | -5
Cc1c(C)n(CC(O)CNCCCO)c2ccccc12 (centres undefined) | 15 | 3
Cn1c(C(=O)NCc2ccco2)cc2c1CCN(Cc1ccccc1)C2 | 48 | -1
O=C(O)CCCCCN1C(=O)C(=Cc2ccc3c(c2)OCO3)SC1=S | 52* | 14
Cc1c(Br)cc(C(=O)NC(C)C)c(C)c1C | -2 | 4
CC(=O)N1CCN(c2cc(Oc3ccc(F)cc3F)ncn2)CC1 | 3 | -2
CCOc1ccc(C(=O)N2CC(=O)Nc3ccc(C)cc3C2c2ccc(F)cc2)cc1OCC (centres undefined) | 65* | 0
CC(C)(C)Oc1ccc(C(=O)N(Cc2ccc(F)cc2)C2CCOC(C)(C)C2)cc1 (centres undefined) | 56* | 1
Cc1ccc(-c2nnc3s/c(=C\c4cccs4)c(=O)n23)cc1 | -3 | 4
Cc1c(C(=O)NCc2ccccn2)oc2ccc(S(=O)(=O)N3CCCCC3)cc12 | 58* | -10
Cc1cccc(C(=O)N2CCc3c(c(C(=O)NCc4ccc(Cl)cc4)nn3C)C2)c1 | 91* | 23
COc1ccc(C)cc1NCc1ccc([N+](=O)[O-])cc1 | 86* | -25
CN(C)C(=O)Cn1c(=O)c2cccn2c2ccccc21 | 2 | 0
Cc1oc(C2CCN(C(=O)c3ccc(Br)cc3)CC2)nc1C(=O)N1CCCC1 | 33 | -4
SMILES | mHTT-CaM PPI inh | Pf apPOL inh
COc1ccc(-c2noc(C3CCN(CC(=O)Nc4cccc(C)c4C)CC3)n2)cc1 | 2 | -5
Cc1nc(C)c2c(n1)N(CC1CCCO1)C(=O)CC2 (centres undefined) | -2 | 2
C[C@H](c1ccccc1)N1C[C@H](COCc2ccccc2)Oc2cc(N3CC[C@H](O)C3)ccc2S1(=O)=O | 72* | -4
CS(=O)(=O)Nc1ccc(C2(C(=O)N3CCCCC3)CCCCC2)cc1 | -13 | -5
CC(=O)N(C1=C(N2CCOCC2)C(=O)c2ccccc2C1=O)c1ccc(Cl)c(Cl)c1 | 96* | -8
O=C(CN(c1cccc(C(F)(F)F)c1)S(=O)(=O)c1ccccc1)Nc1cccc(Cl)c1 | 86* | 22
CCNC(=O)N1CC(C(=O)N2CCSCC2)CCC1c1cccc(C)c1 (centres undefined) | 3 | -2
O=C(Oc1ccnc2cc(Cl)ccc12)N1CCCCC1 | -2 | -9
O=[N+]([O-])c1ccccc1-c1ccccc1Br | -12 | 5
CCOC(CNC(=O)c1ccc2c(c1)ncn2-c1cc(Cl)ccc1OC)OCC | 53* | -4
COc1ccc2oc(=O)c(-c3nnc(Nc4ccc(F)cc4)s3)cc2c1 | -2 | -1
COC(=O)C1=C(C(=O)OC)[C@]2([C@@H]3C/C=C\CN[C@@H](Cc4ccccc4)C(=O)N3Cc3ccccc3)C=C[C@H]1O2 | 25 | -3
Cc1ccc(/C=c2\sc3nc(-c4ccc(C(C)(C)C)cc4)nn3c2=O)o1 | 37 | 8
COc1ccc(C(=O)Nc2ccc3c(c2)oc2ccccc23)cc1OC | -3 | 1
CCc1ccc(OCCNc2cc(N3CC(C)NC(C)C3)ccc2[N+](=O)[O-])cc1 (centres undefined) | 100* | -1
Cc1ccccc1CNC(=O)c1csc(-c2ccc(C)n2C)n1 | 82* | 2
Cc1ccc(CC(=O)N2CCc3c(c(COCc4ccccc4F)nn3C)C2)cc1 | 7 | -8
COc1ccccc1NC(NC(=O)C1C(C=C(Cl)Cl)C1(C)C)C(Cl)(Cl)Cl (centres undefined) | -10 | 0
COc1ccc(-c2cc(C(=O)N3CCOCC3)c3ccccc3n2)cc1 | 4 | 5
O=C(Nc1ccc2c(c1)OCO2)C1CCN(c2cncnc2N2CCCCC2)CC1 | 29 | 5
COc1ccc(S(=O)(=O)N=C2C=C(Nc3ccccc3OC)C(=O)c3ccccc32)cc1 | 91* | 0
CN(CC(=O)N1CCN(c2ccc(F)cc2)CC1)S(=O)(=O)c1ccc(Cl)cc1 | 12 | -4
CC1=NN(c2ccc(C)c(Cl)c2)C(=O)C1 | 91* | -2
CC(=O)n1c(C=Nc2ccc(Cl)cc2)c(O)c2ccccc21 | -2 | -1
COc1cccc(C(=O)Nc2nnc3ccccn23)c1 | 71* | -4
SMILES | mHTT-CaM PPI inh | Pf apPOL inh
COc1cc(NC(=O)NCC2CCN(C(=O)c3ccccc3F)CC2)cc(OC)c1OC | -3 | -3
CCC(C(=O)Nc1cccc(C)n1)c1ccccc1 (centres undefined) | -6 | -5
Cc1c(C(=O)O)cccc1-c1ccc(/C=C/[N+](=O)[O-])o1 | 3 | -12
O=C(O)C1Nc2cc(Cl)cc(Cl)c2C2C=CCC12 (centres undefined) | 99* | -1
COc1ccc(Cl)cc1N(CC(=O)N(Cc1ccccc1)Cc1ccccc1)S(C)(=O)=O | 65* | -6
COc1ccc(CN2CCc3nc(Nc4ccc(F)cc4F)ncc3C2)c(OC)c1OC | 53* | -5
N#Cc1cccc(-c2cn3c(n2)N(C(=O)c2ccccc2)CCC3)c1 | 8 | 0
COc1ccc(C2SCCN2S(=O)(=O)c2ccc(Cl)cc2)cc1OC (centres undefined) | -8 | 0
CCOc1cc(/C=C2\SC(=N)NC2=O)ccc1OCc1ccc(F)cc1 | 60* | -4
Cc1cc(C(=O)NCC2CCN(Cc3ccco3)CC2)no1 | -8 | -8
COCCCN1C(=S)NC2c3cc([N+](=O)[O-])ccc3OC1(C)C2C (centres undefined) | 0 | -4
O=C(NC(Nc1cccc([N+](=O)[O-])c1)C(Cl)(Cl)Cl)c1cccc(Cl)c1 (centres undefined) | 86* | -1
CCN(CC)C(=O)c1nsc2ccc(C)cc12 | -9 | -5
CC(C)(C)C(=O)C=C1C(=O)Nc2ccc(Br)cc21 | nt | -1
Cc1ccc(-n2c(SCC(N)=O)nc3c(sc4ccccc43)c2=O)cc1 | 18 | -2
Cn1nc(-c2nc(Cc3ccccc3)no2)c2c1CCN(C(=O)CC(C)(C)C)C2 | -5 | -2
COc1cc(C)nc(NC(=O)Nc2sc(NS(=O)(=O)c3ccccc3)nc2C)n1 | 14 | 8
CC(C)(C)NC(=O)C1C2CC3(Oc4ccc5ccccc5c42)N1c1ccccc1C3(C)C (centres undefined) | nt | 8
Cc1cc(NC(c2cccc([N+](=O)[O-])c2)c2ccc3cccnc3c2O)no1 (centres undefined) | 100* | 1
OCCCn1c(-c2ccc(F)cc2)csc1=Nc1ccc(Cl)cc1 | 87* | -4
Cc1cccc(N2CCN(C(=O)C3CCCN(c4cn[nH]c(=O)c4)C3)CC2)c1C (centres undefined) | 17 | -6
